Screens deposited in PubChem by Broad Institute.
ID4 binder: ID4 (human) binding; P47928; small molecule microarray, Flag-ID4 binding, fluorescence F/B; calls only; hit rate 1.2% among 31,000; AID 624137; call rule not given here;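 further: a binder raises fluorescence above local background on the spot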
Target sequence (P47928 whole entry, looked up): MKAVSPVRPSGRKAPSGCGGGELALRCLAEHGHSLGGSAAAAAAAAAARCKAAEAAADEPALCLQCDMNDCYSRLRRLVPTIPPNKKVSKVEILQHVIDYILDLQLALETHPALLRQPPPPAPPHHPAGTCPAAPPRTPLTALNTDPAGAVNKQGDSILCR
* = called active by the depositor; i = inactive; + = active, no number. This excerpt belongs to a sample that is enriched for hits.

SMILES | ID4 binder
Cc1nc(SCC(=O)Nc2ccc(Oc3ccccc3)cc2)n[nH]1 | i
COc1ccc(NCC(O)Cn2ccc3ccccc32)cc1 (stereo unspecified) | i
COc1ccc(C#Cc2ccc3c(c2)[C@]2(C(=O)N3)[C@H](c3ccc(OCCO)cc3)N3[C@H](c4ccccc4)[C@H](c4ccccc4)OC(=O)[C@H]3[C@@H]2C(=O)N2CCCCCCC2)cc1 | i
COc1ccc(NC(=O)CS(=O)(=O)c2ccc3ccccc3c2)cc1 | i
O=C(CN1CCCCC1)Nc1ccc(NC(=O)CN2CCCCC2)cc1 | i
COc1cc([N+](=O)[O-])ccc1NC(=O)CN(C)S(=O)(=O)c1ccc(Br)cc1 | i
Cc1cc(C)cc(C(=O)N(C)C(Cc2ccc(-c3ccccc3)cc2)C(=O)NC(Cc2c[nH]c3ccccc23)C(=O)O)c1 (stereo unspecified) | i
O=C(O)C(c1ccccc1)N1C(=O)/C(=C/c2ccncc2)SC1=S (stereo unspecified) | i
COc1ccc(-c2csc3ncn(CC(=O)Nc4sc5c(c4C#N)CCC5)c(=O)c23)cc1OC | +
C/C=C1/[C@H](O[C@@H]2O[C@H](CO)[C@@H](O)[C@H](O)[C@H]2O)OC=C(C(=O)OC)[C@H]1CC(=O)OCCc1ccc(O)cc1 | i
Cc1ccccc1NC(=O)c1ccc(C)c(S(=O)(=O)Nc2cc([N+](=O)[O-])ccc2C)c1 | +
Cc1cc(C)c(S(=O)(=O)N(C)CC(=O)Nc2ccc(F)c(Cl)c2)c(C)c1 | i
CN(C)C(=O)CSc1nc2sc3c(c2c(=O)[nH]1)CCCC3 | i
Nc1nc(SCC(=O)N2CCc3ccccc32)n[nH]1 | i
COC(=O)c1ccccc1NC(=O)C(C)Oc1ccc2c(C)cc(=O)oc2c1 (stereo unspecified) | i
O=C(CSc1nnnn1-c1ccccc1)Nc1cc(Cl)c(Cl)cc1Cl | i
Cc1ccc(-c2ccc(CCC(=O)O)n2-c2ccc(N(C)C)cc2)cc1 | i
C[C@@H]1CN([C@@H](C)CO)C(=O)CCCn2nncc2CO[C@@H]1CN(C)CC1CCCCC1 | i
CCN(CC)CCCCC1CCN(CC(=O)N2c3ccccc3C(=O)Nc3cccnc32)CC1 | +
O=C(Nc1ccccc1C(=O)O)c1ccc(Br)c(S(=O)(=O)N2CCOCC2)c1 | +
COC(=O)CSc1nc(C)cc(C)n1 | i
CCC(=O)N(C)C[C@H]1Oc2ncc(C#Cc3ccncc3)cc2C(=O)N([C@H](C)CO)C[C@H]1C | i
COc1ccc2sc(SCc3nc(N)nc(Nc4cccc(C)c4C)n3)nc2c1 | i
CC(=O)c1cccc(-n2c(CCC(=O)O)ccc2-c2ccc(C)cc2)c1 | +
CS(=O)(=O)N(CC(=O)Nc1ccccc1C(=O)N1CCOCC1)c1cc(C(F)(F)F)ccc1Cl | i
SMILES | ID4 binder
CCOC(=O)c1cc(-c2ccccc2)sc1NC(=S)Nc1cnn(CC)c1C(N)=O | i
Cc1ccc(-n2c(SCC(=O)Nc3sc4c(c3C#N)CCCC4)nnc2-c2ccccc2)cc1 | i
COc1c(O)c(C(=O)CCc2ccccc2)c(OC)c(OC)c1OC | i
COc1ccccc1NC(=O)c1ccc(CSc2nc3ccccc3o2)cc1 | i
C[C@@H]1CCCCO[C@@H](CN(C)S(=O)(=O)c2cccs2)[C@@H](C)CN([C@H](C)CO)C(=O)c2cc(NS(C)(=O)=O)ccc2O1 | i
O=C(CC1OCCN(Cc2ccccc2)C1=O)Nc1cccc(Cl)c1 (stereo unspecified) | i
COc1cccc(C(=O)Nc2ccc(NC(=O)C3CC=CCC3C(=O)O)cc2)c1 (stereo unspecified) | i
O=C(OCCSc1cnc2ccccc2n1)c1cc(Cl)cc(Cl)c1 | i
COc1cccc(NC(=O)N(C)C[C@@H]2Oc3ncc(/C=C/c4ccccc4)cc3C(=O)N([C@H](C)CO)C[C@@H]2C)c1 | +
Cc1[nH]c2ccccc2c1C(=O)CSc1ncn[nH]1 | i
CNC[C@@H]1Oc2ccc(NS(=O)(=O)c3ccccc3)cc2C(=O)N([C@H](C)CO)C[C@H]1C | i
CCOC(=O)NC1c2ccccc2Sc2ccc(Cl)cc21 (stereo unspecified) | i
CCn1c(SCC(=O)Nc2ccccc2OC)nnc1-c1c[nH]c2ccccc12 | i
Cc1noc(C)c1NC(=O)N(C)C[C@@H]1OCCCC[C@@H](C)Oc2ccc(NS(=O)(=O)c3cccs3)cc2C(=O)N([C@H](C)CO)C[C@H]1C | +
O=C(CCSc1nc2ccccc2s1)N1CCOCC1 | i
CCOc1ccc(NC(=O)CC2C(=O)NCCN2C(=O)c2ccccc2)cc1 (stereo unspecified) | i
CNC[C@@H]1Oc2ccc(NS(=O)(=O)c3cccs3)cc2CC(=O)N([C@H](C)CO)C[C@H]1C | +
COc1ccc(S(=O)(=O)N(C)C[C@@H]2Oc3ccc(NC(=O)CCCN(C)C)cc3C(=O)N([C@H](C)CO)C[C@@H]2C)cc1 | i
CCn1cc(C(C)NC(=S)Nc2cccc([N+](=O)[O-])c2)c(C)n1 (stereo unspecified) | i
C[C@@H]1CN([C@H](C)CO)S(=O)(=O)c2ccc(-c3ccc(C(=O)N(C)C)cc3)cc2O[C@@H]1CN(C)Cc1ccc2c(c1)OCO2 | +
CNC[C@H]1Oc2ccc(NC(=O)c3ccncc3)cc2CC(=O)N([C@H](C)CO)C[C@@H]1C | i
CC(NC(=O)c1ccccc1)c1nc2ccccc2n1Cc1ccc(Cl)cc1Cl (stereo unspecified) | i
Cc1noc(C)c1NC(=O)N(C)C[C@H]1OCCCC[C@@H](C)Oc2ccc(NS(C)(=O)=O)cc2C(=O)N([C@@H](C)CO)C[C@H]1C | i
COc1ccccc1-c1nnc(SCC(=O)Nc2ccc(Cl)cc2Cl)n1-c1ccccc1 | i
C[C@H](CO)N1C[C@H](C)[C@@H](CN(C)C(=O)c2ccncc2)Oc2cc(C3=CCCC3)ccc2S1(=O)=O | +
SMILES | ID4 binder
Cc1[nH]c2ccccc2c1C(=O)CCC(=O)O | +
CN(CC(=O)Nc1ccc(Cl)cc1C(F)(F)F)S(=O)(=O)c1ccc(Br)cc1 | i
CNC[C@H]1Oc2ccc(NC(=O)Cc3ccccc3)cc2CC(=O)N([C@H](C)CO)C[C@H]1C | i
CC(=O)c1cccc(NC(=O)Nc2cccc(S(=O)(=O)N3CCOCC3)c2)c1 | i
C=CCN1CCN(c2nc3ccccc3nc2C#N)CC1 | +
CNC[C@H]1OCCCC[C@H](C)Oc2ccc(NS(=O)(=O)c3cccs3)cc2C(=O)N([C@@H](C)CO)C[C@@H]1C | +
COC(=O)CSc1nc2sc3c(c2c(=O)n1Cc1ccccc1)CCCC3 | i
Cc1cccc(NC(=O)c2ccc(OCC(=O)Nc3ccc(Cl)c(Cl)c3)cc2)c1C | i
COC(=O)c1ccc(NC(=O)CSc2nnc(-c3cccc(N)c3)n2C)cc1 | i
C[C@@H]1CN([C@@H](C)CO)S(=O)(=O)c2ccc(/C=C/c3ccccc3)cc2O[C@H]1CN(C)Cc1ccc(C(=O)O)cc1 | +
O=C(C[C@H]1CC[C@@H](NC(=O)C2CCC2)[C@H](CO)O1)NCCCN1CCOCC1 | i
